Laboratory results as given in PubChem BioAssay.
Calls of active or inactive are those of the source.

How the values were obtained:
[1] = system: Plasmodium falciparum Sir2 (PF13_0152, Sir2A); experiment: pfSir2 binders on small-molecule microarrays, primary screen, biochemical, small-molecule microarray, 635 nm fluorescence (AID 1098); conditions: small-molecule microarray binding, fluorescence 635 nm; higher = more signal;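 also: score merges spot fluorescence intensity with its signal-to-noise ratio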
[2] = small-molecule microarray binders of probe aDKK1, primary screen, biochemical, biotinylated probe, 635/667 nm fluorescence (AID 1099); conditions: higher = more signal;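 also: score merges 667nm spot fluorescence with signal to noise across triplicate slides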
[3] = small-molecule microarray binders of probe aCHRDL2, primary screen, biochemical, biotinylated probe, 635/667 nm fluorescence (AID 1100); conditions: higher = more signal
[4] = splicing luciferase reporter signal modulators, primary screen, spliceosome inhibition project, cell-based, HEK293, splice +/- reporter (AID 1101); conditions: luminescence, 24 h, higher = more signal, called active from +8 up or from −8 down;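 also: HEK293 cells carrying a splicing-competent luciferase reporter gene; test concentration not given here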
[5] = molecular target: Fibroblast growth factor 10 (Homo sapiens) (UniProt O15520); experiment: FGF10 binders on small-molecule microarrays, primary screen, biochemical, small-molecule microarray, 635 nm fluorescence (AID 1102); conditions: FGF10 binding, fluorescence 635 nm, higher = more signal
[6] = system: glycogen synthase kinase-3 (GSK3A per assay name; protocol says GSK3B); experiment: GSK3 binders on small-molecule microarrays, primary screen, biochemical, small-molecule microarray, 635 nm fluorescence, GSK3A (AID 1103); conditions: small-molecule microarray binding, fluorescence 635 nm; higher = more signal; also: the record names both GSK3A and GSK3B
[7] = molecular target: Epidermal growth factor receptor (Homo sapiens) (UniProt P00533); experiment: EGFR binders on small-molecule microarrays, primary screen, biochemical, small-molecule microarray, 635 nm fluorescence (AID 1104); conditions: EGFR binding, higher = more signal;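 also: score merges 667 nm emission intensity with spot signal to noise over triplicate slides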
[8] = molecular target: Follistatin-related protein 3 (Homo sapiens) (UniProt O95633); experiment: FSTL3 binders on small-molecule microarrays, primary screen, biochemical, small-molecule microarray, 635 nm fluorescence (AID 1105); conditions: FSTL3 binding, higher = more signal;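 also: score merges emission near 667 nm and signal to noise per printed spot across three slides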
[9] = molecular target: Dickkopf-related protein 1 (Homo sapiens) (UniProt O94907); experiment: DKK1 binders on small-molecule microarrays, primary screen, biochemical, small-molecule microarray, 635 nm fluorescence scan (AID 1106); conditions: DKK1 binding, higher = more signal;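 also: score merges emission near 667 nm with signal to noise over three replicate slides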
[10] = system: Inhibin beta A chain (activin A); experiment: INHBA (activin A) binders on microarrays, primary screen, biochemical, small-molecule microarray, 635 nm fluorescence scan (AID 1107); conditions: small-molecule microarray binding, higher = more signal;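 also: mouse activin A protein probed at 4.33 µg/mL on printed slides; score merges bound-protein fluorescence near 667 nm with spot signal-to-noise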
[11] = system: Human papillomavirus type 1a protein E7 (residues 44-93); experiment: HPV1a E7 fragment binders on microarrays, primary screen, biochemical, small-molecule microarray, residues 44-93, 635 nm fluorescence (AID 1108); conditions: small-molecule microarray binding, fluorescence 635 nm; higher = more signal;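 also: E7 fragment applied at 1 µg/mL in TBST for 1 h at 4 C; score combines spot fluorescence with its signal to noise ratio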
[12] = modulators of HCV replicon luciferase signal, primary screen, HCV replication inhibitor project, Huh7 cells, luciferase reporter (AID 1109); conditions: 48 h, higher = more signal;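 also: huh7 hepatoma cells harbouring a luciferase neomycin HCV replicon reporter; luciferase luminescence as measure of HCV replicon replication; test concentration not given here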
[13] = molecular target: Left-right determination factor 2 (Homo sapiens) (UniProt O00292); experiment: LEFTY2 binders on small-molecule microarrays, primary screen, biochemical, small-molecule microarray, 635 nm fluorescence scan (AID 1110); conditions: LEFTY2 binding, higher = more signal
[14] = molecular target: Calmodulin-1 (Homo sapiens) (UniProt P0DP23); experiment: CALM1 binders on microarrays, EGTA buffer, profiling panel, biochemical, small-molecule microarray, Cy5-labelled CALM1 (AID 1111); conditions: Cy5-CALM1 binding fluorescence, higher = more signal;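 also: labelled calmodulin applied in Tris saline Tween buffer holding calcium plus EGTA and DTT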
[15] = molecular target: Calmodulin-1 (Homo sapiens) (UniProt P0DP23); experiment: calcium-bound CALM1 binders on microarrays, profiling panel, artefact control for SMM control-protein annotation, biochemical, small-molecule microarray, Cy5-labelled CALM1, plus calcium (AID 1112); conditions: Cy5-CALM1 binding fluorescence, higher = more signal;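 also: score merges spot fluorescence with signal to noise from triplicate slides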
[16] = small-molecule microarray binders of probe aWnt5a, primary screen, biochemical, biotinylated probe, 635/667 nm fluorescence (AID 1113); conditions: higher = more signal;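 also: score merges 667 nm fluorescence intensity with signal-to-noise per printed feature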
[17] = small-molecule microarray binders of probe aShh, primary screen, biochemical, biotinylated probe, 635/667 nm fluorescence (AID 1114); conditions: higher = more signal;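 also: probe is biotin-labelled aShh protein from a stem cell growth factor screen; measures binding of labelled protein to compounds printed on the slide; score merges feature fluorescence at 667 nm with signal-to-noise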
[18] = small-molecule microarray binders of probe aNog, primary screen, biochemical, biotinylated probe, 635/667 nm fluorescence (AID 1115); conditions: higher = more signal;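 also: probe is biotinylated aNog protein used at 0.15 µg/mL for 1 h at 4 C; z-score combines 667 nm fluorescence of each spot with its signal to noise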
[19] = molecular target: Torsin-1A-interacting protein 1 (Homo sapiens) (UniProt Q5JTV8); experiment: LAP1 binders from COS7 cell lysate, primary screen, small-molecule microarray, 635/667 nm fluorescence (AID 1116); conditions: COS7-hLAP1 lysate binding, 635 nm fluorescence, higher = more signal
[20] = molecular target: Alpha-bungarotoxin (Bungarus multicinctus) (UniProt P60615); experiment: alpha-bungarotoxin binders on microarray, profiling panel, artefact control for SMM control protein annotation, biochemical, small-molecule microarray, Alexa647 label, 635/667 nm fluorescence (AID 1117); conditions: alpha-BTX-A647 binding fluorescence, higher = more signal
Sequence of Alpha-bungarotoxin (Bungarus multicinctus) (P60615 whole entry, looked up): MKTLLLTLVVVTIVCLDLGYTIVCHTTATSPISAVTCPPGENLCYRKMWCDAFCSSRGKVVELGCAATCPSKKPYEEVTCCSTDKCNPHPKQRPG

Sequence of Left-right determination factor 2 (Homo sapiens) (O00292 whole entry, looked up): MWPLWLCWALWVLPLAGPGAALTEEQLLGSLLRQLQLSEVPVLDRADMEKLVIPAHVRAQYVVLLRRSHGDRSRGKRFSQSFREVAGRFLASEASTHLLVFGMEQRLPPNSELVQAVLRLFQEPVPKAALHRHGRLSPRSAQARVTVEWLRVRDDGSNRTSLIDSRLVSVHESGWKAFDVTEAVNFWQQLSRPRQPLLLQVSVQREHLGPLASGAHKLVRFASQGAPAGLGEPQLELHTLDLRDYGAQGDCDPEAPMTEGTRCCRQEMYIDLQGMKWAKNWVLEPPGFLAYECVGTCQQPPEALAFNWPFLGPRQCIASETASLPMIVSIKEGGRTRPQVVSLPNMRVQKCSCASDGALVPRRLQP
Sequence of Fibroblast growth factor 10 (Homo sapiens) (O15520 whole entry, looked up): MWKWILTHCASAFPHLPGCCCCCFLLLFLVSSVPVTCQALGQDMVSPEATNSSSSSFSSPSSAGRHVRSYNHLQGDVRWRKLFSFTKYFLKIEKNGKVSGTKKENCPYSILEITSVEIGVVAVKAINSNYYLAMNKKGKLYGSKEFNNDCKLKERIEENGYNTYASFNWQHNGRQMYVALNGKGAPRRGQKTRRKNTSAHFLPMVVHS
Sequence of Follistatin-related protein 3 (Homo sapiens) (O95633 whole entry, looked up): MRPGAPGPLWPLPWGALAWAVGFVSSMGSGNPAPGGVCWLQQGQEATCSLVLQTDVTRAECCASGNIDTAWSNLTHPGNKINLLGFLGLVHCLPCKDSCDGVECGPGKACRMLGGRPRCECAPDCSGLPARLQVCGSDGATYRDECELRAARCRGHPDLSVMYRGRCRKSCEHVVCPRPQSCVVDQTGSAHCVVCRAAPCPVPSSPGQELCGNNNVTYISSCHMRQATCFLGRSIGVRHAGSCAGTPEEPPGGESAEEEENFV
Sequence of Epidermal growth factor receptor (Homo sapiens) (P00533 whole entry, looked up): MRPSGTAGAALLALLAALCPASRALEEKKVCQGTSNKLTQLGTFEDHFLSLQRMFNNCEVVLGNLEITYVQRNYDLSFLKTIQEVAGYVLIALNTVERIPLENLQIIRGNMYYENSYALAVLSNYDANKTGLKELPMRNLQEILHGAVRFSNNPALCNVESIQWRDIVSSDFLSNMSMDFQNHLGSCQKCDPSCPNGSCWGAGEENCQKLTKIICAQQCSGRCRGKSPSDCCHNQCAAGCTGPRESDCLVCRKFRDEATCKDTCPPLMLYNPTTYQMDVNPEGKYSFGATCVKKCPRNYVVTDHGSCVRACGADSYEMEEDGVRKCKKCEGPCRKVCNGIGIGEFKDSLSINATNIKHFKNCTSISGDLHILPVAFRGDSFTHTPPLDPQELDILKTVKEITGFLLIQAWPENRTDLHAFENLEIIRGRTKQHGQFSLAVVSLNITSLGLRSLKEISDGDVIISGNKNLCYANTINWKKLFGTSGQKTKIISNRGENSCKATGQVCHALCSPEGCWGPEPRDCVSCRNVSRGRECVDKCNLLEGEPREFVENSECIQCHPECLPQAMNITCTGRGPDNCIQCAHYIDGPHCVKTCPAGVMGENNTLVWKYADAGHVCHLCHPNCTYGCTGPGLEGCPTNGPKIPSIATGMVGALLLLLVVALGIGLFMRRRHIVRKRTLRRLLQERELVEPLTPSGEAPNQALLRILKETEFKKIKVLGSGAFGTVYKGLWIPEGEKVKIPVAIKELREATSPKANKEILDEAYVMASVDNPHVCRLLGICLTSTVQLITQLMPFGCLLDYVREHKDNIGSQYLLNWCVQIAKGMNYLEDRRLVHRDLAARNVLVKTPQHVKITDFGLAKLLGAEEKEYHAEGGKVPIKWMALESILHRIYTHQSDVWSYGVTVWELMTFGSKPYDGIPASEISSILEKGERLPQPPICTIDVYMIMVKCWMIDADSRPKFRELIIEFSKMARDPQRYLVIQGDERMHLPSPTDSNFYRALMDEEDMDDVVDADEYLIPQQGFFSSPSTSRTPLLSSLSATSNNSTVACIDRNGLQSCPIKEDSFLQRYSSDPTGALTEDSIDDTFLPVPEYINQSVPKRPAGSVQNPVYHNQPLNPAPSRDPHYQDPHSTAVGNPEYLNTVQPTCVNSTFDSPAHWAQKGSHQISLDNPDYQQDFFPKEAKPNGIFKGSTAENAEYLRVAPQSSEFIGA
Sequence of Torsin-1A-interacting protein 1 (Homo sapiens) (Q5JTV8 whole entry, looked up): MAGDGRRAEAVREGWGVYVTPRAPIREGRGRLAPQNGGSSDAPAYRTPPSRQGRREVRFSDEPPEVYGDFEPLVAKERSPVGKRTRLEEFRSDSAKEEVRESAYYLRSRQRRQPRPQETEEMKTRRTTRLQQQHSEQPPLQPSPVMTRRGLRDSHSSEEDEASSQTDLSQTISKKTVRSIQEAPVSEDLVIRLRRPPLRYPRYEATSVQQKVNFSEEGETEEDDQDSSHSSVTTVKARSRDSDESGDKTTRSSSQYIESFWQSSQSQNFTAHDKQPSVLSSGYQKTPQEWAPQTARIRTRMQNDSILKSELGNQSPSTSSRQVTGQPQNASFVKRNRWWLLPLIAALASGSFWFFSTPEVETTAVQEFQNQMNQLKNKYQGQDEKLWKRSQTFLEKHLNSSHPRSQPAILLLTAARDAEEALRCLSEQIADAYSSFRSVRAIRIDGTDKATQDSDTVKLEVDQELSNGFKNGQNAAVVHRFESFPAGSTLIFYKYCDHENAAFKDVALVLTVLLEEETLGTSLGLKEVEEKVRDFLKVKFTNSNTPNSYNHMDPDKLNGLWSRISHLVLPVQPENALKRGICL
Sequence of Dickkopf-related protein 1 (Homo sapiens) (O94907 whole entry, looked up): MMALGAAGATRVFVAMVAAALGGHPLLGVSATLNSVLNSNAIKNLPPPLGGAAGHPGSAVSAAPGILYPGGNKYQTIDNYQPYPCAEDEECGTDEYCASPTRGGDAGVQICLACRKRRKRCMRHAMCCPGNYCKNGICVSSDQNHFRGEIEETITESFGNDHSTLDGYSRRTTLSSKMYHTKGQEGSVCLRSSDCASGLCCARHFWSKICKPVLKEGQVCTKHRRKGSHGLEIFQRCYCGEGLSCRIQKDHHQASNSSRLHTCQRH

## COc1ccc(O[C@H]2C=C[C@@H](c3ccccc3)O[C@@H]2CON=C(C)C)cc1
[1]
  composite z-score: 1.04
[2]
  composite z-score: 0.267
[3]
  composite z-score: 0.755
[4]
  z-score: 1.07 (inactive)
[5]
  composite z-score: -0.665
[6]
  composite z-score: -1.12
[7]
  composite z-score: -0.0601
[8]
  composite z-score: -0.0815
[9]
  composite z-score: -0.292
[10]
  composite z-score: 1.42
[11]
  composite z-score: -0.336
[12]
  z-score: -0.75
[13]
  composite z-score: 0.317
[14]
  composite z-score: 0.0047
[15]
  composite z-score: 0.495
[16]
  composite z-score: 0.0761
[17]
  composite z-score: 0.318
[18]
  composite z-score: 0.118
[19]
  composite z-score: 0.314
[20]
  composite z-score: 0.724

## C=CC1=C[C@H](O)[C@@H]2O[C@@H]2C12OCCCO2
[1]
  composite z-score: 0.139
[2]
  composite z-score: -0.296
[3]
  composite z-score: -0.136
[4]
  z-score: 0.404 (inactive)
[5]
  composite z-score: 0.351
[6]
  composite z-score: 1.03
[7]
  composite z-score: -0.547
[8]
  composite z-score: -0.0047
[9]
  composite z-score: -0.137
[10]
  composite z-score: 0.551
[11]
  composite z-score: 0.304
[12]
  z-score: -0.876
[13]
  composite z-score: 0.152
[14]
  composite z-score: -0.396
[15]
  composite z-score: -1.05
[16]
  composite z-score: -0.105
[17]
  composite z-score: -0.381
[18]
  composite z-score: -0.165
[19]
  composite z-score: 0.169
[20]
  composite z-score: 0.43

## CCOC(=O)[C@H](CC(C)C)NC(=O)CCC1CC(OC(=O)NCc2cccc3ccccc23)CC2(CCCC(COC(=O)NCCCN3CCCC3=O)O2)O1 (stereo not given in full)
[1]
  composite z-score: 0.389
[2]
  composite z-score: -0.171
[3]
  composite z-score: -0.38
[4]
  z-score: -0.406 (inactive)
[5]
  composite z-score: 0.408
[6]
  composite z-score: 0.819
[7]
  composite z-score: 0.384
[8]
  composite z-score: 0.787
[9]
  composite z-score: 0.583
[10]
  composite z-score: 0.0612
[11]
  composite z-score: 1.15
[12]
  z-score: -1.12
[13]
  composite z-score: 0.446
[14]
  composite z-score: 0.446
[15]
  composite z-score: -0.385
[16]
  composite z-score: -0.194
[17]
  composite z-score: -0.206
[18]
  composite z-score: -0.467
[19]
  composite z-score: 0.196
[20]
  composite z-score: 0.754

## CCOC(=O)NN=C1C[C@@H](O)[C@@H](O)[C@@H]2[C@@H]3C(=O)N([C@@H](C)c4ccccc4)C(=O)[C@@H]3CC[C@H]12
[1]
  composite z-score: 0.209
[2]
  composite z-score: -0.0719
[3]
  composite z-score: -0.183
[4]
  z-score: -0.681 (inactive)
[5]
  composite z-score: 0.225
[6]
  composite z-score: 0.515
[7]
  composite z-score: 0.308
[8]
  composite z-score: 0.345
[9]
  composite z-score: 0.309
[10]
  composite z-score: 0.121
[11]
  composite z-score: 0.171
[12]
  z-score: -0.789
[13]
  composite z-score: 0.0792
[14]
  composite z-score: -0.258
[15]
  composite z-score: -0.453
[16]
  composite z-score: -0.124
[17]
  composite z-score: -0.117
[18]
  composite z-score: -0.287
[19]
  composite z-score: 2.53
[20]
  composite z-score: -0.0914
